Measured values from PubChem BioAssay (EPA / NIEHS).
Values joined by “and” are separate entries in the source; they are usually repeats but may differ in a detail not shown here. Identical values can stand only once. Some structures have more than one record in an assay (separate samples or runs), and their calls can disagree. Active and inactive are the calls of the source. The calls were made as follows: active = hit-call score of the fitted dose curve at least 0.9, where 1 is the maximum; inactive = score below 0.9.

Tests used:
Conditions in all cases: mRNA level, 48 h; actives raise or lower the signal
[1] = read-out: Cytochrome P450 4A22 (Homo sapiens) (UniProt Q5TCH4); experiment: LTEA_HepaRG_CYP4A22: Life Technologies and Expression Analysis (LTEA) Assay for Cytochrome P450 4A22 (CYP4A22) using HepaRG (AID 2283495)
Outline: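 Cryopreserved HepaRG cells, plated and cultured 48 h, then switched to serum-free induction medium and treated 48 h (duplicates, up to 100 uM, half-log steps, 0.5% DMSO). Expression change of CYP4A22 was fitted bidirectionally against vehicle.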

[2] = read-out: Cytochrome P450 7A1 (Homo sapiens) (UniProt P22680); experiment: LTEA_HepaRG_CYP7A1: Life Technologies and Expression Analysis (LTEA) Assay for Cytochrome P450 7A1 (CYP7A1) using HepaRG (AID 2283496)
Outline: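 Gene expression endpoint in human HepaRG liver cells treated for 48 h with test chemicals (up to 100 uM, 0.5% DMSO). Values come from bidirectional concentration-response fitting versus DMSO.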

[3] = read-out: Glutathione S-Transferase (GSTA2), GSTA2 (gene 2939); experiment: LTEA_HepaRG_GSTA2: Life Technologies and Expression Analysis (LTEA) Assay for Glutathione S-Transferase (GSTA2) using HepaRG (AID 2283497)
Outline: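 HepaRG, 48 h dosing, 8-pt half-log CRC from 100 uM, 0.5% DMSO vehicle, n=2; RNA → Fluidigm TaqMan qRT-PCR; GSTA2 vs ACTB/GAPDH/POLR2A; gain/loss fit vs DMSO.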

[4] = read-out: Glutamate-cysteine ligase catalytic (GCLC), GCLC (gene 2729); experiment: LTEA_HepaRG_GCLC: Life Technologies and Expression Analysis (LTEA) Assay for Glutamate-cysteine ligase catalytic (GCLC) using HepaRG (AID 2283498)
Outline: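 Read-out is GCLC transcript level by Fluidigm-based TaqMan qRT-PCR, normalized to three housekeeping genes and fitted in both directions relative to 0.5% DMSO. Human HepaRG cells received chemicals for 48 h, up to 100 uM.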

[5] = read-out: growth arrest and DNA damage 45 (GADD45G), GADD45G (gene 10912); experiment: LTEA_HepaRG_GADD45G: Life Technologies and Expression Analysis (LTEA) Assay for growth arrest and DNA damage 45 (GADD45G) using HepaRG (AID 2283499)
Outline: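 Human hepatic HepaRG line treated 48 h with chemicals (eight concentrations, half-log steps from 100 uM); transcript induction or repression of GADD45G scored by qRT-PCR versus DMSO vehicle.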

[6] = read-out: Glutamate-cysteine ligase regulatory (GCLM), GCLM (gene 2730); experiment: LTEA_HepaRG_GCLM: Life Technologies and Expression Analysis (LTEA) Assay for Glutamate-cysteine ligase regulatory (GCLM) using HepaRG (AID 2283500)
Outline: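 Human liver HepaRG cultures receive test chemicals for 48 hours at up to 100 uM in 0.5% DMSO. GCLM expression is measured by qRT-PCR and analysed for increases or decreases against vehicle.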

[7] = read-out: Glutathione S-transferase M3 (GSTM3), GSTM3 (gene 2947); experiment: LTEA_HepaRG_GSTM3: Life Technologies and Expression Analysis (LTEA) Assay for Glutathione S-transferase M3 (GSTM3) using HepaRG (AID 2283501)
Outline: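 Changes in GSTM3 expression, an oxidative-stress marker, were scored by bidirectional curve fitting against 0.5% DMSO vehicle. Human HepaRG cultures received chemicals for 48 h in duplicate, highest concentration 100 uM with half-log dilutions.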

[8] = read-out: Heat shock 70 kDa protein 1 (HSPA1A), gene 3303; experiment: LTEA_HepaRG_HSPA1A: Life Technologies and Expression Analysis (LTEA) Assay for Heat shock 70 kDa protein 1 (HSPA1A) using HepaRG (AID 2283502)
Outline: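 HSPA1A induction in human HepaRG liver cells is measured after 48 h of chemical treatment (100 uM maximum, 0.5% DMSO vehicle). Expression comes from qRT-PCR normalized to endogenous controls.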

[9] = read-out: Hypoxia-inducible factor 1-alpha (Homo sapiens) (UniProt Q16665); experiment: LTEA_HepaRG_HIF1A: Life Technologies and Expression Analysis (LTEA) Assay for Hypoxia-inducible factor 1 (HIF1A) Trancription factor using HepaRG (AID 2283503);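 also: HIF1A transcript by TaqMan qRT-PCR normalized to ACTB GAPDH and POLR2A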
Outline: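 HepaRG, 48 h exposure, 8-pt half-log series from 100 uM, 0.5% DMSO vehicle, duplicates. Readout: HIF1A transcript by qRT-PCR (Fluidigm array), housekeeping-normalised. Bidirectional curve fit vs DMSO baseline.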

[10] = read-out: 3-Hydroxy-3-Methylglutaryl-CoA Synthase 2 (HMGCS2), HMGCS2 (gene 3158); experiment: LTEA_HepaRG_HMGCS2: Life Technologies and Expression Analysis (LTEA) Assay for 3-Hydroxy-3-Methylglutaryl-CoA Synthase 2 (HMGCS2) using HepaRG (AID 2283504)
Outline: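 Expression of HMGCS2 in human HepaRG liver cells is measured by qRT-PCR 48 h after dosing (highest 100 uM, half-log series, 0.5% DMSO). Values come from bidirectional concentration-response fitting with DMSO as baseline.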

[11] = read-out: HGF (gene 3082); experiment: LTEA_HepaRG_HGF: Life Technologies and Expression Analysis (LTEA) Assay for Hepatocyte Growth Facto (HGF) using HepaRG (AID 2283505)
Outline: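 Gain or loss of HGF mRNA in human HepaRG liver cells after 48 h chemical exposure; eight concentrations up to 100 uM with 0.5% DMSO vehicle, quantified by TaqMan qRT-PCR.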

[12] = read-out: Insulin Like Growth Factor 1 (IGF1), IGF1 (gene 3479); experiment: LTEA_HepaRG_IGF1: Life Technologies and Expression Analysis (LTEA) Assay for Insulin Like Growth Factor 1 (IGF1) using HepaRG (AID 2283506)
Outline: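 Using human HepaRG liver cells, IGF1 transcript induction or suppression is measured 48 h after dosing across eight concentrations capped at 100 uM. Values derive from bidirectional concentration-response fitting with DMSO as baseline.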

[13] = read-out: Intercellular Adhesion Molecule 1 (ICAM1), ICAM1 (gene 3383); experiment: LTEA_HepaRG_ICAM1: Life Technologies and Expression Analysis (LTEA) Assay for Intercellular Adhesion Molecule 1 (ICAM1) using HepaRG (AID 2283507)
Outline: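 Gain or loss of transcript in HepaRG hepatic cells is quantified by qRT-PCR after 48 h chemical exposure (up to 100 uM, half-log steps), with DMSO as baseline.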

[14] = read-out: Interleukin 6 (IL6), IL6 (gene 3569); experiment: LTEA_HepaRG_IL6: Life Technologies and Expression Analysis (LTEA) Assay for Interleukin 6 (IL6) using HepaRG (AID 2283509)
Outline: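 HepaRG, ~100,000 cells/well, 48 h pre-culture; serum-free induction medium; cmpd 8-pt half-log from 100 uM, 0.5% DMSO, duplicate, 48 h. Lysis in RLT, TaqMan qRT-PCR; gain or loss vs DMSO.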

[15] = read-out: Interleukin 6 Receptor (IL6R), IL6R (gene 3570); experiment: LTEA_HepaRG_IL6R: Life Technologies and Expression Analysis (LTEA) Assay for Interleukin 6 Receptor (IL6R) using HepaRG (AID 2283510);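 as to AC50: differentiated human HepaRG liver cells in serum-free induction medium; TaqMan qRT-PCR signal normalized to ACTB GAPDH and POLR2A housekeeping genes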
Outline: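 Concentration-response in human liver HepaRG cells: eight concentrations from 100 uM downward by half-logs, 48 h exposure, 0.5% DMSO vehicle. IL6R mRNA change measured by qRT-PCR and fitted in both directions relative to vehicle.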

[16] = read-out: Potassium channel subfamily K member 1 (KCNK1), KCNK1 (gene 3775); experiment: LTEA_HepaRG_KCNK1: Life Technologies and Expression Analysis (LTEA) Assay for Potassium channel subfamily K member 1 (KCNK1) using HepaRG (AID 2283511)
Outline: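 Gain or loss of KCNK1 mRNA is the read-out, quantified by qRT-PCR against three housekeeping genes after 48 h chemical treatment of human HepaRG liver cells. Concentrations ran from 100 uM downward in half-log steps, vehicle 0.5% DMSO.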

[17] = read-out: Keratin 19 (KRT19), KRT19 (gene 3880); experiment: LTEA_HepaRG_KRT19: Life Technologies and Expression Analysis (LTEA) Assay for Keratin 19 (KRT19) using HepaRG (AID 2283512)
Outline: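 Gene-expression endpoint in the human liver line HepaRG after 48 h exposure to up to 100 uM test chemical with 0.5% DMSO vehicle; KRT19 mRNA by qRT-PCR, analyzed bidirectionally versus DMSO.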

[18] = read-out: JUN Transcription Factor, JUN (gene 3725); experiment: LTEA_HepaRG_JUN: Life Technologies and Expression Analysis (LTEA) Assay for JUN Transcription Factor using HepaRG (AID 2283513)
Outline: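 Human HepaRG liver cells receive test chemicals in 0.5% DMSO for 48 h across an eight-point range topping at 100 uM. Expression changes in JUN are scored in both directions against the DMSO vehicle.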

[19] = read-out: Lipase C (LIPC), LIPC (gene 3990); experiment: LTEA_HepaRG_LIPC: Life Technologies and Expression Analysis (LTEA) Assay for Lipase C (LIPC) using HepaRG (AID 2283514)
Outline: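 Read-out is LIPC transcript level by TaqMan qRT-PCR, normalized to three housekeeping genes, after 48 h chemical treatment of human HepaRG liver cells. Curves span eight concentrations topping at 100 uM; activity in either direction scored relative to 0.5% DMSO.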

[20] = read-out: Insulin-like growth factor-binding protein 1 (IGFBP1), IGFBP1 (gene 3484); experiment: LTEA_HepaRG_IGFBP1: Life Technologies and Expression Analysis (LTEA) Assay for Insulin-like growth factor-binding protein 1 (IGFBP1) using HepaRG (AID 2283508)
Outline: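 mRNA induction or loss was quantified by qRT-PCR after 48 h chemical exposure of human HepaRG cells, with 0.5% DMSO as vehicle and baseline. Concentration-response over eight points up to 100 uM.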

Measured: AC50

Hypoxia-inducible factor 1-alpha (Homo sapiens), sequence (Q16665 whole entry, looked up): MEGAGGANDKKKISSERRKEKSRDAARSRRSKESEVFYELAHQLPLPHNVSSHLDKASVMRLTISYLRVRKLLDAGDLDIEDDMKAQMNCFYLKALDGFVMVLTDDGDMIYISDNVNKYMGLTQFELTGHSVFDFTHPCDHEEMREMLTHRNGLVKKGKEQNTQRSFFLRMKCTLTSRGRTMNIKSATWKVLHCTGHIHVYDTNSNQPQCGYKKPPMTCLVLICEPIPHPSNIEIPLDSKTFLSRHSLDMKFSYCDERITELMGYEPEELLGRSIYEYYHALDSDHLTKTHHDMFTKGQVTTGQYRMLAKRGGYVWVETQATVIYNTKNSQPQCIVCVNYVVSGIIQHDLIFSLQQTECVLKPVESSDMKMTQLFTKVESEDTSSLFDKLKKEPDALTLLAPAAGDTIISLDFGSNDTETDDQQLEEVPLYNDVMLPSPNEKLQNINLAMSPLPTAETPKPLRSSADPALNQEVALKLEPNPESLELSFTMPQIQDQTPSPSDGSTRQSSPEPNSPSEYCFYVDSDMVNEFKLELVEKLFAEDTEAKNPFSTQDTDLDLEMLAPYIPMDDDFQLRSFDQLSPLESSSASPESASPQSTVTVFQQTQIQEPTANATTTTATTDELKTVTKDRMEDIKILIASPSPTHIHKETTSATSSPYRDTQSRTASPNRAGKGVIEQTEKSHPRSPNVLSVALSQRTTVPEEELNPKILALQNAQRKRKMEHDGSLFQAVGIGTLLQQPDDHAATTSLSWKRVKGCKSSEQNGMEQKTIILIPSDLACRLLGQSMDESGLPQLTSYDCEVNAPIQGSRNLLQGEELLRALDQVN

CCOC(=O)c1ccc(O)cc1
not listed: [20]
inactive: all other assays above

Cc1nn(C)c(Oc2ccccc2)c1C=NOCc1ccc(C(=O)OC(C)(C)C)cc1
inactive: [4] | [9] | [18]
active: [1] 2.91 µM | [2] 34.7 µM | [3] 30.4 µM | [5] 3.1 µM | [6] 17.6 µM | [7] 3 µM | [8] 1.57 µM | [10] 12.4 µM | [11] 86.6 µM | [12] 3.22 µM | [13] 16.8 µM | [20] 9.63 µM | [14] 5.23 µM | [15] 1.28 µM | [16] 12.9 µM | [17] 2.05 µM | [19] 24.2 µM

c1ccc(Nc2ccccc2)cc1
inactive: all assays above

CCNc1nc(N)nc(Cl)n1
inactive: all assays above

CCN(Cc1c(F)cccc1Cl)c1c([N+](=O)[O-])cc(C(F)(F)F)cc1[N+](=O)[O-]
active: [2] 50 µM | [3] 11.7 µM | [4] 50 µM | [6] 50 µM | [8] 50 µM | [10] 50 µM | [12] 50 µM | [17] 18.1 µM | [19] 50 µM
not listed: [20]
inactive: all other assays above

CCCCC(CC)COC(=O)c1ccccc1C(=O)O (configuration not stated)
active: [2] 50.8 µM | [12] 50.8 µM
not listed: [20]
inactive: all other assays above

O=C(O)c1ccccc1
inactive: all assays above

CSC(=O)c1cccc2nnsc12
inactive: all assays above

CCC(C)OC(=O)N1CCCCC1CCO (configuration not stated)
not listed: [20]
inactive: all other assays above

S=C(S)NCCNC(=S)S.[Mn+2].[S-]C([S-])=NCCN=C([S-])[S-].[Zn+2]
inactive: [4] | [6] | [7] | [8] | [9] | [11] | [16] | [17] | [18]
active: [1] 1.38 µM and 1.35 µM | [2] 1.57 µM and 1.44 µM and 1.47 µM | [3] 890 nM and 1.14 µM and 997 nM | [5] 3.67 µM and 2.31 µM and 3.97 µM | [6] 25 µM | [7] 0.827 µM | [8] 1.21 µM and 4.71 µM | [9] 1.63 µM | [10] 2.25 µM and 1.36 µM and 1.93 µM | [11] 3.68 µM and 9.89 µM | [12] 1.35 µM and 1.45 µM and 2.57 µM | [13] 1.8 µM and 2.09 µM and 2.17 µM | [14] 1.73 µM and 1.92 µM and 2.15 µM | [15] 1.55 µM and 1.5 µM and 1.32 µM | [17] 5.39 µM and 11.4 µM | [18] 1.36 µM and 1.75 µM | [19] 1.21 µM and 1.2 µM and 1.48 µM
